# Results from article PMC5540273 (PLoS ONE, 2017).
# How the values were obtained:
# Conditions in all cases: concentration: 1 μM,replicates: in singlicate; n = 1
# [1] = system: CLK2
# [2] = system: CLK3
# [3] = system: CLK4
# [4] = system: CSF1R-autoinhibited
# [5] = system: CSF1R
# [6] = system: CSK
# [7] = system: CSNK1A1L
# [8] = system: CSNK1A1
# [9] = system: CSNK1D
# [10] = system: CSNK1E
# 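Also: KINOMEscan kinase panel screen.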
Compound,%Inh [1] [%],%Inh [2] [%],%Inh [3] [%],%Inh [4] [%],%Inh [5] [%],%Inh [6] [%],%Inh [7] [%],%Inh [8] [%],%Inh [9] [%],%Inh [10] [%]
COc1cc2ncn(-c3cc(OCC4CCCCC4)c(C(N)=O)s3)c2cc1OC [GSK204559],2,5,33,0,19,0,22,0,10,0
COc1cccc(OC)c1C(=O)Nc1cccc(-c2nn3ccccc3c2-c2ccnc(Nc3cccc(F)c3)n2)c1 [GSK361065],21,0,0,4,60,18,0,25,9,64
COC(=O)c1cccc(NC(=O)NC2CCN(c3ccnc(NCc4ccc(F)cc4)n3)CC2)c1 [GSK1379860],0,11,10,12,1,0,23,0,4,37
O=C1NCCc2[nH]c(-c3ccncc3)cc21,94.8,32,94.6,0,5,10,73,95.7,96.6,98.1
C[C@@H]1CNc2c(sc3ccc4nc(-c5ccc(O)cc5)ccc4c23)C(=O)N1,98.2,50,95.7,7,4,0,84,95.4,63,55
CCn1c(-c2nonc2N)nc2cncc(Br)c21 [SB-738004],77,9,37,95.1,5,11,0,12,13,19
c1ccc(Oc2ccc(Nc3ccnc4ccc(-c5ccccn5)cc34)cc2)cc1 [GW407034],0,19,0,0,9,6,13,0,14,36
CC(=O)Nc1ccc(-c2cc3ncnc(SCC(=O)O)c3s2)cc1,53,9,32,41,48,12,5,33,4,0
CC(C(=O)NC1CCN(c2ccnc(Nc3ccc(F)cc3)n2)C1)c1ccc(Cl)cc1 (stereo not shown) [GSK1379713],0,0,8,0,0,0,3,22,0,3
Cc1nnc(-c2ccc3occ(-c4ccc(S(C)=O)cc4)c3n2)o1 (stereo not shown),19,0,0,0,1,0,6,0,0,0
C[C@@H]1CNc2c(sc3ccc4nc(-c5ccncc5)ccc4c23)C(=O)N1,94,32,81,3,8,19,66,95,34,29
CN(c1cccc(CNc2nc(Nc3ccc4c(c3)CC(=O)N4)ncc2C(F)(F)F)c1)S(C)(=O)=O,26,16,47,31,15,0,0,0,7,18
CN1CCN(CCCNc2nccc(-c3c(-c4ccc(F)cc4)nn4cc(C(N)=O)ccc34)n2)CC1 [GW622475],0,0,12,0,22,11,52,95.7,97.4,99.7
Cl.Cl.NC[C@H](CC1CCCCC1)NC(=O)c1ccc(-c2ccnc3[nH]ccc23)s1 [GSK1581428],82,63,90,0,85,0,69,77,80,82
O=c1[nH]cc(-c2ccc(O)cc2)c2sc(-c3ccncc3)cc12 [GSK1033723],67,19,95.9,2,25,5,13,57,41,46
Cn1ccc2ncnc(Oc3ccc(NC(=O)Nc4cccc(C(F)(F)F)c4)c(Cl)c3)c21,1,0,0,18,99.5,15,0,0,0,0
OCCn1cc(-c2cnc3nnn(Cc4ccc5ncccc5c4)c3n2)cn1,0,0,0,25,0,33,0,15,0,0
CCN1CCN(CCCC(=O)Nc2n[nH]c3nc(-c4ccc(O)cc4)c(Br)cc23)CC1 [SB-731579],8,66,45,0,0,0,0,5,0,0
O=C(Nc1cccc(Oc2ccc3nccn3n2)c1)Nc1cccc(C(F)(F)F)c1,0,0,0,0,99.8,12,3,0,2,11
O=C(Nc1ccc(Oc2ccc3nc(NC(=O)C4CC4)cn3n2)c(F)c1)c1cccn(-c2ccccc2)c1=O,0,0,0,0,100,0,15,39,0,0
Cc1cccc(-c2nc(Nc3ccncc3)c3sccc3n2)n1 [GW869641],15,23,22,42,10,7,17,65,90,94.9
Cn1ccc2ncnc(Oc3ccc(NC(=O)Nc4ccnc(C(F)(F)F)c4)c(Cl)c3)c21,0,0,0,6,92.3,0,16,0,0,0

Compound,%Inh [1] [%],%Inh [2] [%],%Inh [3] [%],%Inh [4] [%],%Inh [5] [%],%Inh [6] [%],%Inh [7] [%],%Inh [8] [%],%Inh [9] [%],%Inh [10] [%]
Cc1n[nH]c2cc(Nc3ccnc(Nc4cccc(CN5CCOCC5)c4)n3)ccc12 [GW682569],3,11,0,68,87,27,0,0,10,19
C[C@@H](Oc1cc(-n2cnc3ccc(-c4ccncc4)cc32)sc1C(N)=O)c1ccccc1Cl [GSK483724],83,37,97.1,0,14,11,17,0,28,44
CC(C)S(=O)(=O)N1CCN(Cc2ccc3c(c2)nc(NC(=O)c2ccsc2)n3C[C@H](O)c2ccccc2)CC1 [GW635815],91.9,79,95.5,45,68,13,68,60,56,71
Cc1ccc(Nc2ccnc(Nc3ccc4c(c3)CS(=O)(=O)C4)n2)cc1O.Cl [GW579362],16,82,81,76,97.5,48,8,0,3,21
O=C(NOCC1CC1)c1cc(Br)c(F)c(F)c1Nc1ccc(I)cc1Cl,9,0,0,0,0,0,0,1,0,0
C[C@@H](Oc1cc(-n2cnc3cc(-c4ccncc4)ccc32)sc1C(N)=O)c1ccccc1Cl [GSK479719],28,5,68,0,29,0,15,0,17,8
CC(C)c1nc(-c2cccc(NS(=O)(=O)c3ccccc3)c2)c(-c2ccnc(Nc3ccc4c(c3)CN(C)CC4)n2)s1 [GSK1649598],10,24,0,0,89,97.6,88,87,86,98.6
NC(=O)c1ccc(-c2cc3ncnc(SCC(=O)O)c3s2)cc1,52,10,87,37,5,0,0,0,3,0
CCNCC(Cc1ccccc1)NC(=O)c1cc(Br)c(-c2ccnc3[nH]ccc23)s1.Cl.Cl (stereo not shown) [GSK1383280],71,47,59,0,55,6,6,0,32,39
COc1cc2c(Nc3ccc(NC(=O)c4ccccc4)cc3)ncnc2cc1OCCCN1CCOCC1 [GSK301329],0,100,6,0,18,4,9,7,3,59
NC(=O)Nc1sc(-c2ccc(F)cc2)cc1C(N)=O [GW789449],0,15,0,39,77,6,5,35,55,40
C[C@@H](Oc1cc(-n2cnc3cc(-c4cnn(C)c4)ccc32)sc1C(N)=O)c1ccccc1Cl [GSK580432],23,23,34,0,80,3,1,7,0,0
COc1cccc(C2=C(Nc3cccc(Cl)c3)C(=O)NC2=O)c1 [SB-341556],69,0,55,0,18,0,0,36,10,20
CN(c1ccccc1CNc1nc(Nc2ccc3c(c2)CC(=O)N3)ncc1C(F)(F)F)S(C)(=O)=O,84,23,84,2,17,3,9,19,0,1
C[C@@H]1CCN(C(=O)N2CCCC2)C[C@@H]1N(C)c1ncnc2[nH]ccc12,8,0,24,0,0,0,0,27,0,13
CS(=O)c1ccc(-c2coc3ccc(-c4n[nH]c(=O)o4)cc23)cc1 (stereo not shown),25,3,33,10,4,0,7,7,0,0
CS(=O)(=O)c1cccc(CNc2nc(Nc3ccc4c(c3)[C@@H]3C[C@@H]4CNC3=O)ncc2C(F)(F)F)c1,6,0,0,22,5,0,0,0,0,0
Cc1ccc(C(=O)Nc2ccc(Oc3ccc4nc(NC(=O)C5CC5)cn4c3)c(F)c2)c(=O)n1-c1ccccc1,5,2,0,0,100,24,0,29,0,0
CN1CCN(CCNc2nc3cc(Oc4ccc(NC(=O)Nc5cc(C(F)(F)F)ccc5F)cc4)ccc3[nH]2)CC1.Cl.Cl [GW768504],0,0,14,0,60,0,0,19,0,6
Cc1ccc2c(-c3ccnc(Nc4ccc(C(F)(F)F)cc4)n3)cnn2n1 [GW819776],72,31,67,0,11,0,0,7,31,19
CS(=O)(=O)Nc1ccc(-c2ccnc3[nH]ccc23)cc1 [GSK993273],94.8,58,96.3,0,32,0,21,5,20,33
